Data taken from the supplement of paper PMC10849652.
The full data set covers some 7,900 targets. This sample favours those with a hit. About 0.6% of all pairs of compound and target were hits. Values without a mark were called inactive.

How the values were obtained:
Assay in all cases: log2 fold change, soluble protein after heating vs DMSO (PISA); higher = thermal stabilisation; K562 cells, 10 uM, 30 min; active = over 0.2 and 3.5 SD of the protein, either way, in both replicates (recomputed)
[1] = compound: CS(=O)(=O)c1ccc(-c2cnc(N)c(C(=O)Nc3ccccc3)n2)cc1
Procedure, shortened: (§1)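 Soluble protein was quantified by TMTpro 16plex LC-MS/MS after channel sums were equalised. It was obtained as the supernatant after 21,000xg for 90 min from pooled aliquots of K562 cells (2×10^6 cells/mL, 10 μM compound, 30 min) heated for 3 min across 48°C-58°C and extracted in PBS with 0.5% NP-40 at 4°C. Thermal stability values are relative to control samples and come from duplicates. They are given as log2 fold changes.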

crizotinib = compound: C[C@@H](Oc1cc(-c2cnn(C3CCNCC3)c2)cnc1N)c1c(Cl)ccc(F)c1Cl [crizotinib]
Procedure, shortened: as §1

[2] = compound: C[C@@H]1COCCN1C2=NC(=NC(=C2)C3(CC3)S(=O)(=O)C)C4=C5C=CNC5=CC=C4
Procedure, shortened: as §1

[3] = compound: C[C@H](C1=CC=C(C=C1)C(=O)NC2=C3C=CNC3=NC=C2)N
Procedure, shortened: as §1

duvelisib = compound: C[C@H](Nc1ncnc2nc[nH]c12)c1cc2cccc(Cl)c2c(=O)n1-c1ccccc1 [duvelisib]
Procedure, shortened: as §1

tozasertib = compound: Cc1cc(Nc2cc(N3CCN(C)CC3)nc(Sc3ccc(NC(=O)C4CC4)cc3)n2)n[nH]1 [tozasertib]
Procedure, shortened: as §1

[4] = compound: Cc1cc(SCc2sc(-c3ccc(C(F)(F)F)cc3)nc2C)ccc1OCC(=O)O
Procedure, shortened: as §1

doramapimod = compound: Cc1ccc(-n2nc(C(C)(C)C)cc2NC(=O)Nc2ccc(OCCN3CCOCC3)c3ccccc23)cc1 [doramapimod]
Procedure, shortened: as §1

bafetinib = compound: Cc1ccc(NC(=O)c2ccc(CN3CC[C@H](N(C)C)C3)c(C(F)(F)F)c2)cc1Nc1nccc(-c2cncnc2)n1 [bafetinib]
Procedure, shortened: as §1

nilotinib = compound: Cc1cn(-c2cc(NC(=O)c3ccc(C)c(Nc4nccc(-c5cccnc5)n4)c3)cc(C(F)(F)F)c2)cn1 [nilotinib]
Procedure, shortened: as §1

[5] = compound: Cc1nc(Nc2n[nH]c3c2CN(C(=O)N[C@H](CN(C)C)c2ccccc2)C3(C)C)c2sccc2n1
Procedure, shortened: as §1

dasatinib = compound: Cc1nc(Nc2ncc(C(=O)Nc3c(C)cccc3Cl)s2)cc(N2CCN(CCO)CC2)n1 [dasatinib]
Procedure, shortened: as §1

[6] = compound: Cc1ncc(-c2ccnc(Nc3ccc(S(C)(=O)=O)cc3)n2)n1C(C)C
Procedure, shortened: as §1

[7] = compound: Cn1cc(-c2ccc3c(c2)CCN3C(=O)Cc2cccc(C(F)(F)F)c2)c2c(N)ncnc21
Procedure, shortened: as §1

tipifarnib = compound: Cn1cncc1[C@@](N)(c1ccc(Cl)cc1)c1ccc2c(c1)c(-c1cccc(Cl)c1)cc(=O)n2C [tipifarnib]
Procedure, shortened: as §1

mubritinib = compound: FC(F)(F)c1ccc(/C=C/c2nc(COc3ccc(CCCCn4ccnn4)cc3)co2)cc1 [mubritinib]
Procedure, shortened: as §1

gandotinib = compound: Cc1cc(Nc2cc(CN3CCOCC3)c3nc(C)c(Cc4ccc(Cl)cc4F)n3n2)n[nH]1 [gandotinib]
Procedure, shortened: as §1

[8] = compound: Cc1cccc(CC(=O)N2CCc3c2ccc(-c2cn(C)c4ncnc(N)c24)c3F)n1
Procedure, shortened: as §1

ispinesib = compound: Cc1ccc(C(=O)N(CCCN)[C@@H](c2nc3cc(Cl)ccc3c(=O)n2Cc2ccccc2)C(C)C)cc1 [ispinesib]
Procedure, shortened: as §1

[9] = compound: Cn1cc(-c2ccc3nnc(C(F)(F)c4ccc5ncccc5c4)n3n2)cn1
Procedure, shortened: as §1

UniProt O95486, sequence (O95486 whole entry, looked up): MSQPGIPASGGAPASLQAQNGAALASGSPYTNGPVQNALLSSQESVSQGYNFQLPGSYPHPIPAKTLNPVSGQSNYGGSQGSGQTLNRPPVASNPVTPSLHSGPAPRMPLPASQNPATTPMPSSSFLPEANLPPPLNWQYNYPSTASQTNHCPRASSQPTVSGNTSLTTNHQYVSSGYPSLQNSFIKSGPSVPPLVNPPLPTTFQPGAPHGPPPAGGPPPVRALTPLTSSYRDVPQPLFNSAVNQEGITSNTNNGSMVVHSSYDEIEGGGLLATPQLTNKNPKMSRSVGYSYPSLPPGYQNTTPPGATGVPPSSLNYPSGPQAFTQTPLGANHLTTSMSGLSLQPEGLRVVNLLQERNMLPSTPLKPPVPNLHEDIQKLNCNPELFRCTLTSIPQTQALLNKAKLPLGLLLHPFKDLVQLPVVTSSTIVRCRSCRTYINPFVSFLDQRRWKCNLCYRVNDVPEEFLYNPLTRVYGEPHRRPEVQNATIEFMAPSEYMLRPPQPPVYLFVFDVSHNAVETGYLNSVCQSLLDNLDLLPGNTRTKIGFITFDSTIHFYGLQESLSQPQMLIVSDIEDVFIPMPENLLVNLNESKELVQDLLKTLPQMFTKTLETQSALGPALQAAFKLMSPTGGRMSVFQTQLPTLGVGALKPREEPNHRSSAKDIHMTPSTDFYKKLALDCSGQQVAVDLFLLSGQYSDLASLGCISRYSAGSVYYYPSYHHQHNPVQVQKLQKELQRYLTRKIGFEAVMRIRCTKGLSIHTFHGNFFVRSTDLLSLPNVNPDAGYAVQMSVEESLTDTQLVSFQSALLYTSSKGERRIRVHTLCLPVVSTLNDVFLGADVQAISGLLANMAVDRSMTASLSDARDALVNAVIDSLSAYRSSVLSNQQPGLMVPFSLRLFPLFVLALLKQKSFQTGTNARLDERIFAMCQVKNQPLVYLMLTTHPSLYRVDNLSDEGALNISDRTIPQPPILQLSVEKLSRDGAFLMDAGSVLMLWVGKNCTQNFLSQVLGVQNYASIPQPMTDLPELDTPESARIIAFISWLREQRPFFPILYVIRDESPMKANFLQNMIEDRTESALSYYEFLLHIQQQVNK
UniProt P04049, sequence (P04049 whole entry, looked up): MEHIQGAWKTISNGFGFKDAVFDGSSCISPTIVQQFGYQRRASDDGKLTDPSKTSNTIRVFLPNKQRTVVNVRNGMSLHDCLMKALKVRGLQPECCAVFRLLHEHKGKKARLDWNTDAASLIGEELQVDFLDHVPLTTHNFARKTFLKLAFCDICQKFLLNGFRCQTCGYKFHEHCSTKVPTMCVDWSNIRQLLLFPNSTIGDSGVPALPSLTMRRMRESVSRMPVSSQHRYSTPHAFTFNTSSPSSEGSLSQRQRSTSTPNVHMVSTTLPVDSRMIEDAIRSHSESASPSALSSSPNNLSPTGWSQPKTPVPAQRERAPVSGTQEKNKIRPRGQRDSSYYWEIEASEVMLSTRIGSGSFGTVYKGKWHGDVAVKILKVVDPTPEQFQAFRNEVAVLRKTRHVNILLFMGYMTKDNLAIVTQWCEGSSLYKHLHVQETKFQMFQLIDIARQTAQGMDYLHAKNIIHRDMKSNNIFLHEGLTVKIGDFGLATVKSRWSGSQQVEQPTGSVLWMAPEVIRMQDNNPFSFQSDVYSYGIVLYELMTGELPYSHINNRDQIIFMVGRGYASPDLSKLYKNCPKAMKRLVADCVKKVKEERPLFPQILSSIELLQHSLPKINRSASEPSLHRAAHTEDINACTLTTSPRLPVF
UniProt Q96LZ7, sequence (Q96LZ7 whole entry, looked up): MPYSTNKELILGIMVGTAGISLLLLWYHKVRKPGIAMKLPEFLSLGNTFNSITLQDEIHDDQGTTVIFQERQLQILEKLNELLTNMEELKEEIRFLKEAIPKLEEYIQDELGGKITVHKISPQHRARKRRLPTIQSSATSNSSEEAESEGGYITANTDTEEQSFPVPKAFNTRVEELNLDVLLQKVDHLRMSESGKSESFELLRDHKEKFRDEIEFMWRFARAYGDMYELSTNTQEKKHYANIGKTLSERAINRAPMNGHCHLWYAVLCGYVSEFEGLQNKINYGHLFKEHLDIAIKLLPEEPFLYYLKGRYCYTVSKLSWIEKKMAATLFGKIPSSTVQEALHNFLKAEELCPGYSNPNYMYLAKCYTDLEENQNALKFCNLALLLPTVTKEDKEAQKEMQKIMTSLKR
UniProt Q5VUM1, sequence (Q5VUM1 whole entry, looked up): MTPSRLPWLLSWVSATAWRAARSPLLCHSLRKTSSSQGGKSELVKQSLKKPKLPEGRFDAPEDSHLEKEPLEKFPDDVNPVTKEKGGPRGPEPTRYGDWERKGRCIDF
UniProt Q13796, sequence (Q13796 whole entry, looked up): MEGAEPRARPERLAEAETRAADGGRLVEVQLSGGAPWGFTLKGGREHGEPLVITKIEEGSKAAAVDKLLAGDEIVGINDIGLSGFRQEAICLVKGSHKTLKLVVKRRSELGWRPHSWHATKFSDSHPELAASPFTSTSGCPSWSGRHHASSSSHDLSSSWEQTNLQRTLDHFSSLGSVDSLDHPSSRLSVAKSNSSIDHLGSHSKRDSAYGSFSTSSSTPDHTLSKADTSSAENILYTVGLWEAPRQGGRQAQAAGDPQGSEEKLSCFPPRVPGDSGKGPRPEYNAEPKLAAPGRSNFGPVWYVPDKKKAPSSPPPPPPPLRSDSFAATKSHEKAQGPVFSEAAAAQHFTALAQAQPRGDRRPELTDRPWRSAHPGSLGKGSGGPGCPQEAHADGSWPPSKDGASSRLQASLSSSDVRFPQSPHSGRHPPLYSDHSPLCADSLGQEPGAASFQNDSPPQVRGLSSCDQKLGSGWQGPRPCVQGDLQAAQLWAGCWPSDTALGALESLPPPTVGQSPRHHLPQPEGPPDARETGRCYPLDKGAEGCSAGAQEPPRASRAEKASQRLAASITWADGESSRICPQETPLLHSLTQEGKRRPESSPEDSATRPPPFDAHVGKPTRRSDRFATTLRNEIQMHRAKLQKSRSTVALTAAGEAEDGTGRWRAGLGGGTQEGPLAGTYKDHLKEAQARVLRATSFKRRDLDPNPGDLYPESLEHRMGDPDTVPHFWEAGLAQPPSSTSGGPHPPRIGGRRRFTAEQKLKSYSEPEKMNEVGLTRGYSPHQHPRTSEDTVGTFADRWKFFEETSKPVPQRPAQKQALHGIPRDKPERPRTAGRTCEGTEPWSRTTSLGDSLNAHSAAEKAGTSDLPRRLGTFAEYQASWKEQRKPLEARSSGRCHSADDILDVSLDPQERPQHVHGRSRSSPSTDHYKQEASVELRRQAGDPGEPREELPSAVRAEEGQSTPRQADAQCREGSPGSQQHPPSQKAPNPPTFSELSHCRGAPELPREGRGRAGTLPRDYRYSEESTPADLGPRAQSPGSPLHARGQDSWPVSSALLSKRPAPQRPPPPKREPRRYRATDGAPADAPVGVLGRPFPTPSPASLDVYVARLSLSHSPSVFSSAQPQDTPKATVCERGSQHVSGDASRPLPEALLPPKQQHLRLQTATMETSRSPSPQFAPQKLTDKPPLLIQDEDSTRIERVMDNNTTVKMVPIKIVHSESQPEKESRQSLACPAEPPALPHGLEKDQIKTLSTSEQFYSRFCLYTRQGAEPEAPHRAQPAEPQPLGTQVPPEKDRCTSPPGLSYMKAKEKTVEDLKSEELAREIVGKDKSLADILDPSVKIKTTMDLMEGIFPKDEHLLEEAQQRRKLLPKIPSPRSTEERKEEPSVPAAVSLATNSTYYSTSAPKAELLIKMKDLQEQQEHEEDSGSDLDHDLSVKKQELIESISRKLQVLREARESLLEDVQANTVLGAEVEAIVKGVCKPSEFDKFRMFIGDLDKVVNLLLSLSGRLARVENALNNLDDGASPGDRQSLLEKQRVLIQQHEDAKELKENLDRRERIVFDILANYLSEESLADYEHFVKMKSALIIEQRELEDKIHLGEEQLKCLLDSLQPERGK
UniProt Q8IZE3, sequence (Q8IZE3 whole entry, looked up): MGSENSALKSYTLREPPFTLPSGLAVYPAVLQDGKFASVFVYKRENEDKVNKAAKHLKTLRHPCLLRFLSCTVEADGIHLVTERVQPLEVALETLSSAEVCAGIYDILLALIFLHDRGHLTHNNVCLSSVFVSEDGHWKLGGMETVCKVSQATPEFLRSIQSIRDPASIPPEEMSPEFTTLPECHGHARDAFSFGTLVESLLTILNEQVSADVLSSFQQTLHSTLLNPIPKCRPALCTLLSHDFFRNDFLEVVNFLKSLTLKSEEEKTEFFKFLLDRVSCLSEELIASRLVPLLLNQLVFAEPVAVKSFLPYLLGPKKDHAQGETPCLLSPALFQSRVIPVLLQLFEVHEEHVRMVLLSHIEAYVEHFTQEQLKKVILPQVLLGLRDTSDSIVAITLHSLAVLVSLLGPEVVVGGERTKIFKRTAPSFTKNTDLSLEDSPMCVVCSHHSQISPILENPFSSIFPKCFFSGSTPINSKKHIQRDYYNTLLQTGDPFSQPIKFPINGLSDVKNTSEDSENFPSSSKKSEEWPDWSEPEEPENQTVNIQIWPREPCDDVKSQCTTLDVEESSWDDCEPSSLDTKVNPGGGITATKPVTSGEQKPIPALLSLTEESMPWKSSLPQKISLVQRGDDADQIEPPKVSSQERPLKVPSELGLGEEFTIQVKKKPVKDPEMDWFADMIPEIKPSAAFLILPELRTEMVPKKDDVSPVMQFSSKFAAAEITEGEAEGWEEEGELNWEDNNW
UniProt Q99496, sequence (Q99496 whole entry, looked up): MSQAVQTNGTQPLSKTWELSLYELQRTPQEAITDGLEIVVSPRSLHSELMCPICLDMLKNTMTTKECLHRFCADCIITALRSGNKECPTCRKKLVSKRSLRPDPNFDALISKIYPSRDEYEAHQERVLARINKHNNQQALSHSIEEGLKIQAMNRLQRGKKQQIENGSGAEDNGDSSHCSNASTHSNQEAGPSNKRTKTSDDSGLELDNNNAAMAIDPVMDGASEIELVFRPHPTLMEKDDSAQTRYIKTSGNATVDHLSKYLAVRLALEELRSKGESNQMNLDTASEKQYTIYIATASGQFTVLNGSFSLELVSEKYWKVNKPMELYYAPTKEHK
UniProt Q9BWJ5, sequence (Q9BWJ5 whole entry, looked up): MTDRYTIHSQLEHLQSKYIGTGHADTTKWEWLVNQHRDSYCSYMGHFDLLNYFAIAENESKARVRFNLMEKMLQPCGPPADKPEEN

Target | log2 fold change [1] | log2 fold change (crizotinib) | log2 fold change [2] | log2 fold change [3] | log2 fold change (duvelisib) | log2 fold change (tozasertib) | log2 fold change [4] | log2 fold change (doramapimod) | log2 fold change (bafetinib) | log2 fold change (nilotinib) | log2 fold change [5] | log2 fold change (dasatinib) | log2 fold change [6] | log2 fold change [7] | log2 fold change (tipifarnib) | log2 fold change (mubritinib) | log2 fold change (gandotinib) | log2 fold change [8] | log2 fold change (ispinesib) | log2 fold change [9]
SDHAF4 (UniProt Q5VUM1) | 0.033 | -0.047 | 0.153 | 0.181 | 0.003 | 0 | -0.038 | 0.091 | -0.078 | -0.043 | -0.003 | 0.034 | 0.056 | 0.077 | -0.041 | 0.03 | – | – | – | –
RABGAP1L isoform 5 (UniProt Q5R372) | 0.071 | 0.003 | 0.022 | 0.046 | 0.008 | -0.121 | -0.015 | -0.073 | -0.031 | 0.112 | -0.003 | -0.054 | -0.047 | -0.002 | 0.073 | 0.036 | – | – | – | –
RNF2 (UniProt Q99496) | 0.008 | -0.028 | -0.013 | -0.105 | -0.033 | 0.149 | 0.073 | -0.093 | -0.102 | 0.065 | -0.214 | -0.106 | 0.061 | -0.005 | -0.026 | -0.031 | -0.091 | 0.022 | – | –
RBM8A (UniProt Q9Y5S9) | 0.012 | 0.287 (active) | 0.007 | 0.025 | 0.019 | -0.015 | 0.025 | -0.078 | -0.013 | -0.047 | -0.063 | 0.001 | 0.126 | -0.02 | 0.019 | 0.013 | 0.069 | -0.014 | 0.099 | 0.065
RSF1 (UniProt Q96T23) | 0.056 | -0.054 | -0.002 | -0.058 | 0.108 | 0.228 | 0.194 | 0.043 | 0.117 | 0.087 | -0.102 | -0.082 | -0.096 | 0.046 | -0.222 | 0.237 | -0.104 | -0.027 | 0.087 | 0.079
RAF1 isoform 2 (UniProt P04049) | 0.023 | -0.305 | -0.135 | -0.092 | 0.068 | 0.093 | 0.035 | 0.133 | -0.062 | – | – | -0.191 | – | 0.181 | -0.185 | -0.286 | 0.131 | -0.168 | -0.145 | -0.144
RAB3IL1 (UniProt E9PK89) | 0.036 | -0.003 | 0.163 | -0.211 | – | -0.099 | – | -0.07 | -0.053 | -0.007 | -0.189 | – | -0.101 | 0.258 | -0.035 | – | 0.154 | 0.01 | 0.07 | 0.056
SCAMP2 (UniProt H3BUB6) | 0.085 | 0.128 | -0.011 | 0.317 | 0.166 | -0.159 | -0.305 | -0.088 | -0.226 | -0.056 | 0.03 | 0 | -0.069 | 0.062 | 0.188 | 0.023 | – | – | -0.258 | 0.095
RPL38 (UniProt P63173) | -0.039 | -0.069 | -0.258 (active) | 0.077 | -0.064 | -0.017 | -0.008 | 0.017 | 0.089 | 0.026 | 0.155 | 0.057 | -0.003 | -0.023 | -0.021 | 0.006 | 0.144 | 0.01 | -0.093 | -0.022
SF3B5 (UniProt Q9BWJ5) | 0.027 | -0.012 | 0.176 | – | 0.358 | -0.152 | 0.002 | -0.089 | -0.115 | 0.029 | 0.008 | -0.189 | -0.064 | – | -0.018 | -0.043 | 0.087 | -0.056 | – | –
SGPL1 (UniProt O95470) | 0.095 | 0.077 | -0.034 | 0.011 | 0.019 | -0.089 | 0.024 | 0.084 | 0.009 | 0.024 | -0.017 | 0.016 | -0.029 | -0.005 | 0.151 | 0.034 | 0.259 | -0.013 | 0.077 | -0.071
SESN2 (UniProt P58004) | 0.042 | -0.191 | -0.028 | 0.077 | -0.018 | 0 | 0.006 | 0.192 | -0.09 | -0.02 | -0.207 | -0.034 | -0.063 | 0.069 | -0.213 | 0.042 | -0.046 | 0.136 | -0.322 | -0.069
RBBP6 (UniProt Q7Z6E9) | -0.117 | -0.158 | -0.036 | 0.072 | – | 0.03 | – | 0.012 | -0.018 | 0 | -0.031 | – | -0.003 | 0.003 | -0.058 | -0.171 | -0.066 | -0.004 | 0.168 | -0.01
SHROOM2 (UniProt Q13796) | 0.093 | 0.005 | 0.013 | -0.099 | 0.059 | -0.195 | -0.233 | 0.008 | -0.091 | 0.082 | 0.011 | 0.166 | -0.043 | 0.163 | -0.022 | 0.258 | 0.397 | -0.02 | – | –
SEC24A (UniProt O95486) | 0.002 | -0.001 | 0.075 | 0.001 | 0.038 | 0.018 | 0.084 | -0.029 | -0.018 | -0.126 | 0.021 | -0.121 | -0.012 | 0.008 | -0.005 | 0.017 | -0.148 | 0.041 | 0.017 | 0.016
RNF41 (UniProt Q9H4P4) | – | – | – | – | – | – | – | – | -0.09 | – | – | – | – | – | – | – | – | – | – | –
SCYL3 isoform 2 (UniProt Q8IZE3) | – | -0.118 | -0.106 | -0.044 | 0.129 | -0.113 | -0.024 | -0.01 | -0.056 | -0.215 | -0.167 | -0.124 | 0.111 | -0.062 | 0.044 | 0.032 | -0.069 | -0.017 | -0.041 | -0.05
RMDN2 isoform 2 (UniProt Q96LZ7) | – | 0 | – | – | – | – | – | 0.145 | – | -0.556 | 0.661 | – | -0.115 | – | – | -0.231 | – | – | -0.112 | -0.104
RPS19 (UniProt M0R2L9) | – | – | – | – | – | -0.034 | – | – | – | 0.116 | 0 | – | -0.267 | – | -0.126 | 0.229 | – | – | – | –
